Laboratory results published in PubChem BioAssay (NCATS).
Results filed as inconclusive are left out. Entries that show only a call come without a potency. Values without a mark were called inactive. Calls of active or inactive are those of the source. The call rests on the fitted dose curve; in most records, active means well fitted curve in the direction sought with a large enough effect; inconclusive means small, poorly fitted or top-dose-only effect, or another doubt; inactive means no such curve, though single readings can be large; an effect the other way counts as inactive or inconclusive.

Tests used:
[1] = molecular target: Calcium and integrin-binding protein 1 (Homo sapiens) (UniProt Q99828); assay: Primary qHTS for Identification of Calcium Integrin Binding Protein 1 (CIB1) Competitor (AID 1508620);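 further: GST tagged CIB1 binding a fluorescein labelled alphaIIb integrin peptide tracer; top concentration of the series differs between compounds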
Calcium and integrin-binding protein 1 (Homo sapiens), sequence (Q99828 whole entry, looked up): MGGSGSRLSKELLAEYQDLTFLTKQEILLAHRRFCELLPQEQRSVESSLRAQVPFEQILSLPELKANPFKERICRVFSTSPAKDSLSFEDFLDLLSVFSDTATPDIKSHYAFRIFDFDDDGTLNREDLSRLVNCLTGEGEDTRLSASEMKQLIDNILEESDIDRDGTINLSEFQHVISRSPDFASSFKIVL
Method in brief: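 Fluorescence polarization competition: CIB1-GST (1 uM final) preincubated with compound 15 min at room temperature, then FITC-labeled alphaIIb peptide (100 nM final) added for another 15 min. Polarization read at Ex 480/Em 540.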

[2] = Primary qHTS for inhibitors of nuclear receptor binding SET domain protein 2 (NSD2) in an isogenic RCH-ACV NSD2 p.E1099K mutant (9B) (AID 1645876); further: nearly all actives have a fitted effect of over 70% in size; further: potency means the concentration at half of the fitted maximal effect
[3] = Primary qHTS for inhibitors of nuclear receptor binding SET domain protein 2 (NSD2) in an RCH-ACV wild type WT cells (2C) (AID 1645877); further: nearly all actives have a fitted effect of over 70% in size; further: potency means the concentration at half of the fitted maximal effect

| Structure (SMILES) | activity change, negative = inhibition [1] | Potency [2] | Potency [3] | Potency [1] | activity change, negative = viability loss [2] | activity change, negative = cell killing [3] |
| --- | --- | --- | --- | --- | --- | --- |
| CC1(C)CC[C@]23CO[C@@]4(CCC5[C@@]6(C)CC[C@H](O[C@@H]7OC[C@H](O[C@@H]8O[C@H](CO)[C@@H](O)[C@H](O)[C@H]8O)[C@H](O)[C@H]7O[C@@H]7O[C@H](CO)[C@@H](O[C@@H]8O[C@H](CO)[C@@H](O)[C@H](O)[C@H]8O)[C@H](O)[C@H]7O)[C@@](C)(CO)C6CC[C@@]5(C)[C@]4(C)C[C@H]2OC2OCC(O)C(O)C2O)C3C1 (some centres not stated) | -6.44% [at 12.4 µM] | 0.688 µM (active) | 1.09 µM (active) |  |  |  |
| CC1(C)CC[C@]2(C(=O)O[C@@H]3O[C@H](CO)[C@@H](O)[C@H](O)[C@H]3O)CC[C@]3(C)C(=CCC4[C@@]5(C)CC[C@H](O[C@@H]6O[C@H](C(=O)O)[C@@H](O)[C@H](O)[C@H]6O)C(C)(C)C5CC[C@]43C)C2C1 (some centres not stated) |  |  |  | inactive | -3.82% [at 9.23 µM] | 4.17% [at 9.23 µM] |
| O=C(O[C@H]1[C@@H]2C[C@@H]3OC[C@](O)([C@@H]1Cl)[C@H]2C(O[C@@H]1O[C@H](CO)[C@@H](O)[C@H](O)[C@H]1O)O3)c1ccc(O)c(O)c1 (some centres not stated) |  | inactive | inactive | inactive |  |  |
| C=C(C)C(=O)O[C@H]1CC2=CC(C/C(C)=C\[C@H]3OC(=O)C(=C)[C@H]13)OC2=O (some centres not stated) |  | 5.05 µM (active) | 3.58 µM (active) | inactive |  |  |
| COc1cc(C)c(C(=O)Oc2cc(C)c(C(=O)Oc3cc(C)c(C(=O)NC(C)C(=O)O)c(O)c3)c(O[C@@H]3O[C@H](CO)[C@@H](O)[C@H](O)[C@H]3OC(C)=O)c2)c(OC)c1 (some centres not stated) |  | inactive | inactive | inactive |  |  |
| OC[C@H]1O[C@@H](O[C@H]2[C@H](OCc3ccccc3)O[C@H](CO[C@@H]3OC[C@@H](O)[C@H](O)[C@H]3O)[C@@H](O)[C@@H]2O)[C@H](O)[C@@H](O)[C@@H]1O |  | inactive | inactive | inactive |  |  |
| CC1(C)CC2C(C1)C(C)(O)C13CC1(COC3=O)C2O (configuration not stated) |  | inactive | inactive | inactive |  |  |
| N=c1nc2n(cc1F)C1OC(CO)C(O)C1O2 (configuration not stated) |  | 0.0578 µM (active) | 0.0183 µM (active) | inactive |  |  |
| C[C@@H]1C(=O)O[C@H](C)[C@H]1CC(=O)[C@](C)(O)[C@H]1CC[C@@]2(O)C3=CC(=O)[C@@H]4C[C@@H](O)[C@@H](O)C[C@]4(C)C3CC[C@]12C (some centres not stated) |  | inactive | inactive | inactive |  |  |
| Cc1ccc(S(=O)(=O)c2ccc([N+](=O)[O-])o2)cc1 |  | 0.649 µM (active) | 0.163 µM (active) | inactive |  |  |
| C=C1C[C@]23C[C@H]1CC[C@H]2[C@@]12CC[C@H](O)[C@@](C)(C(=O)O1)[C@H]2[C@@H]3C(=O)O |  | inactive | inactive | inactive |  |  |
| CC1(C)CCC2(C(=O)OC3OC(CO)C(O)C(O)C3O)CCC3(C)C(=CCC4C5(C)CCC(OC6OC(C(=O)O)C(OC7OC(CO)C(O)C(O)C7O)C(OC7OC(CO)C(O)C(O)C7O)C6O)C(C)(C)C5CCC43C)C2C1 (configuration not stated) |  |  |  | inactive | -4.92% [at 9.23 µM] | -7.84% [at 9.23 µM] |
| CC(C)=CCC/C(C)=C/Cc1ccc(O)c(C2OC(=O)c3cc(C(=O)O)cc(O)c32)c1O (configuration not stated) |  | inactive | inactive | inactive |  |  |
| C=C1CCCC2(C)CC3(OC)OC(=O)C(C)=C3CC12 (configuration not stated) |  | inactive | inactive | inactive |  |  |
| OC[C@H]1O[C@@H](OCCc2ccc(O)cc2)[C@H](O[C@@H]2OC[C@](O)(CO)[C@H]2O)[C@@H](O)[C@@H]1O |  | inactive | inactive | inactive |  |  |
| C[C@@H]1CC[C@]2(C(=O)O)CC[C@]3(C)C(=CCC4[C@@]5(C)CC[C@H](O)C(C)(C)C5C(O)C[C@]43C)[C@@H]2[C@]1(C)O (some centres not stated) |  | inactive | inactive | inactive |  |  |
| C[C@H]1O[C@@H](O[C@H]2CC[C@@]3(C)C(CC[C@]4(C)C3CC=C3C5CC(C)(C)CC[C@]5(C(=O)O)CC[C@]34C(=O)O)C2(C)C)[C@H](O)[C@@H](O)[C@@H]1O (some centres not stated) |  | inactive | inactive | inactive |  |  |
| C/C=C/C(O)C1OC(=O)CC1Nc1ccc(C(=O)O)cc1 (configuration not stated) |  | inactive | inactive | inactive |  |  |
| C1CCC[C@H]2CCCN3CC[C@@H](CCCCCC[C@@H]4CCCN5CC[C@@H](CC1)O[C@@H]45)O[C@@H]23 | -0.14% [at 0.247 µM] |  |  |  | -4.42% [at 0.177 µM] | -1.13% [at 0.177 µM] |
